High-throughput results from PubChem BioAssay.
Compounds with a hit are over-represented: about 7.8% of the library has one in this group of screens.
sEH activator: increases human soluble epoxide hydrolase activity | P34913 | 0.04% of 91,000 active | purified human sEH enzymatic activity, activator screen | activation, % at 2 µM; in the data active = activation above about 37%
PostGolgi ctrl: yeast control strain growth, post-Golgi counter-screen; efflux-deficient yeast background strain, growth absorbance A615, 16 h; inhibition, % at 10 µM; 5% of 98,000 active; AID 738
sEH inh: blocks human soluble epoxide hydrolase activity; P34913; inhibition, % at 2 µM; 0.34% of 91,000 active; recombinant human sEH enzymatic activity assay; in the data active = inhibition above about 80%
Cav32 inh: inhibitors of human Cav3.2 T-type calcium channel. Cav3.2-expressing cells, Fluo-4 calcium fluorescence FDSS; stronger effect = lower value. 4% of 100,000 active. AID 449739. B-score at 10 µM;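 active = single-dose well whose peak fluorescence ratio is a statistical outlier from its plate by either plate-standardised score or position-corrected B-score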
PostGolgi yeast: growth inhibition of a yeast mutant, post-Golgi transport screen. post-Golgi transport phenotypic cell assay. inhibition, % at 10 µM. 0.9% of 98,000 active. AID 739;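 also: yeast cells grown in 1536-well plates; yeast grown about 18 h at 30C before absorbance read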
* marks the source's active call; other numbers are inactive results; / = no result given. Rule as the data show it, unless noted: active = inhibition above about 30%; inactive = the rest.

SMILES | sEH activator | PostGolgi ctrl | sEH inh | Cav32 inh | PostGolgi yeast
Cc1ccc(N(CN2CCCC2=O)C(=O)c2ccc(OC(C)C)cc2)cc1 | 5 | 32* | -4 | 0.011 | -1
COCCNC(=O)CSc1nc2cc(OC)c(OC)cc2c(=O)n1Cc1ccc(OC)cc1 | 1 | 46* | -1 | 0.65 | 5
COc1ccc(OC)c2c1sc(=NC(=O)c1cccc(N3C(=O)CCC3=O)c1)n2C | 27 | 31* | -29 | 1.3 | -11
O=S(=O)(c1ccccc1)c1cnc(-c2cccnc2)nc1-c1ccccc1 | -14 | 9 | 12 | / | -2
CCCOc1ccccc1Cn1c(=O)oc2ccc(C)cc21 | -7 | 22 | 9 | -5.6* | -1
Cc1ccc(C(=O)N2CCN(Cc3ccc4c(c3)OCO4)CC2)o1 | 2 | -2 | -2 | -0.41 | 19
CC(=O)c1cccc(NC(=O)NC2CCCCC2)c1 | -69 | -2 | 69 | 0.54 | 25
CC(=O)c1c(C)[nH]c(C(=O)NCCN2CCC(C)CC2)c1C | / | 5 | / | 0.048 | 12
CCOc1cc(S(=O)(=O)N2CC=C(c3ccc(F)cc3)CC2)c(OCC)cc1-n1cnnn1 | 3 | 101* | -2 | -3.6 | 0
Cc1csc2ncc(C(=O)Nc3ccon3)c(=O)n12 | 7 | 41* | -7 | -1.1 | 2
O=C(O)CCc1nc2ccccc2n(CCc2ccccc2)c1=O | -8 | -2 | 8 | 2 | 4
Cc1cc(N2CCOCC2)n2nc(C)c(-c3ccccc3)c2n1 | 0 | 17 | 2 | 3.8* | -8
O=C(O)C[C@H]1c2ccc(C(F)(F)F)cc2S(=O)(=O)N1C1CCCCC1 | / | / | / | 1.1 | /
Cc1ccccc1Nc1nc(N)nc(CN(C)c2ccccc2)n1 | / | 4 | / | -0.97 | -8
CC1Cc2ccccc2N1C(=O)CSc1nc2c(c(=O)n(C)c(=O)n2C)n1Cc1ccccc1 (stereo not given) | / | 21 | / | -3.1 | 23
CCCC1(c2ccccc2)NC(=O)N(CC(=O)c2[nH]c(C)c(C(=O)OCC)c2C)C1=O (stereo not given) | -14 | 3 | 15 | -5.6* | 2
O=[N+]([O-])c1nn(-c2ccc3c(c2)OCCO3)n(O)c1=NCCCO | -12 | 15 | 13 | 0.027 | 0
Cc1nc(-c2ccccc2)sc1C1(C)CC(c2ccc(C#N)cc2)=NO1 (stereo not given) | / | / | / | 0.28 | /
Cc1nnc(-c2cccc(Br)c2)c2cn(-c3ccc(Br)cc3)nc12 | 8 | 49* | -8 | 0.27 | 64*
COc1ccc(OCc2nnc3n2N=C(c2ccc(C)cc2)CS3)cc1 | / | 14 | / | -2.4 | 4
C=CCN1C(=O)/C(=C\c2cccs2)C(C(=O)OC)=C1C | 14 | -1 | -12 | -0.95 | -1
COC(=O)CSc1nc2ccccc2nc1SCC(=O)OC | -1 | 4 | 3 | -0.7 | 0
O=C(CSc1nnnn1C1CCCCC1)Nc1nc2c(s1)CCCC2 | -5 | 12 | 4 | -2.5 | 18
CCCCCn1c(N2CCC(Cc3ccccc3)CC2)nc2c1c(=O)[nH]c(=O)n2C | 4 | / | -5 | -4.8* | /
Cc1cc(/C=C2/SC(=S)N(c3cccc(Cl)c3)C2=O)c(C)n1-c1cccnc1 | 6 | / | -7 | -0.26 | /
SMILES | sEH activator | PostGolgi ctrl | sEH inh | Cav32 inh | PostGolgi yeast
COc1ccc(OC)c(NS(=O)(=O)c2ccc3c(c2)n(C)c(=O)n3C)c1 | -1 | 10 | -2 | -0.29 | -18
CN(c1ccccc1)S(=O)(=O)c1ccc(C(=O)Nc2nnc(-c3ccc(F)cc3)o2)cc1 | -15 | 5 | 15 | -7.5* | 9
O=C(Nc1ccc(C(F)(F)F)cc1)C1CCCN1S(=O)(=O)c1cccc2cccnc12 (stereo not given) | 4 | 30* | -3 | -1.9 | 3
CCCCn1c(=O)[nH]c(=O)c2c1nc(-c1ccsc1)n2Cc1ccccc1 | 15 | 31* | -11 | -0.74 | -6
CCN(CC)C(=O)Cn1cnc2sc(C(=O)Nc3cc(OC)c(OC)c(OC)c3)c(C)c2c1=O | 4 | -3 | -5 | -0.32 | 3
Cc1noc2ncnc(Oc3ccc4ccccc4c3)c12 | 31 | 31* | -32 | / | -8
CCCN(CC1CC1)c1nc(N)c2c(N)nc(OC)cc2c1C#N | -1 | 35* | 2 | 2.1 | 8
O=C(NCc1ccccc1)C1=C[C@@H](c2coc3ccccc3c2=O)C[C@@H](OCCCCO)O1 | / | / | / | 0.75 | /
CCc1nnc(NC(=O)CSc2nnc(-c3ccccc3O)n2CC)s1 | -17 | 4 | 20 | -4.8 | -4
CCOc1ccc(-c2n[nH]c(C)c2Oc2ccccc2OC)c(O)c1 | 7 | 5 | -5 | -2.1 | 4
Nc1nc(-c2ccc3c(c2)CCCC3)cs1 | / | 7 | / | -2 | -7
C=CCN1C(=O)C(Cc2ccccc2)S/C1=N/N=C/c1cccs1 (stereo not given) | -8 | 38* | 9 | 0.027 | -7
CCn1c(SCCOc2ccc(Cl)cc2)nnc1-c1cccs1 | -2 | 27 | 1 | -5.2* | 1
CCOc1ccccc1NC(=O)N1CCCC1C(=O)Nc1ccc(-n2cnnn2)c(C)c1 (stereo not given) | / | -8 | / | 0.13 | -9
Cc1cc(C)nc(NS(=O)(=O)c2ccc(NC(=S)NC(=O)C(C)C)cc2)n1 | 14 | / | -8 | 0.61 | /
CSc1cccc(NC(=O)C(C)NS(=O)(=O)c2ccc(F)cc2)c1 (stereo not given) | -3 | 2 | 4 | -2 | 0
Fc1ccc(Nc2ncnc3sc4c(c23)CCC4)cc1 | 7 | 40* | -5 | -1.1 | -5
FC(F)(F)c1nc(N2CCCC2)ncc1-c1nnnn1-c1ccc(Cl)cc1 | -39 | 58* | 40 | -4.8* | 22
N#CCc1ccc(NC(=O)Nc2cccc(Cl)c2)cc1 | -78 | 31* | 78 | -0.17 | -1
COC(=O)CNC(c1ccccc1)c1cc(Br)ccc1NC(=O)OCc1ccccc1 (stereo not given) | -13 | 9 | 15 | -9.4* | -6
CCSc1ncc(/C=N/Nc2ccc(Cl)cc2)n1C | -5 | 23 | 3 | 0.012 | 32*
Cc1ccc2oc(=O)n(CCOc3ccccc3Cl)c2c1 | -8 | 28 | 10 | -0.051 | -8
NC(=O)NC(Cc1ccccc1)C(=O)NCC1(N2CCCCC2)CCCCC1 (stereo not given) | -4 | 17 | 5 | 0.15 | 18
c1ccc2[nH]c(CSc3nc4ccccc4s3)nc2c1 | -2 | 12 | 2 | -6.4* | -6
Cc1ccnc(N/C=C(\C#N)c2nc(-c3cccc(Br)c3)cs2)c1 | 6 | 8 | -6 | -1.8 | 6
SMILES | sEH activator | PostGolgi ctrl | sEH inh | Cav32 inh | PostGolgi yeast
CC(=O)NS(=O)(=O)c1ccc(NC(=S)NC(=O)C(C)C)cc1 | 25 | 36* | -25 | 0.63 | 0
CC(=O)C(Sc1nn(C)c(=S)s1)C(=O)Nc1ccccc1 (stereo not given) | / | 2 | / | -1.6 | 11
O=c1c2ccccc2nc2n1CCC2O (stereo not given) | / | / | / | -0.2 | /
COc1ccccc1/C=C/C(=O)c1cc(Br)ccc1OC(=O)c1ccco1 | -8 | / | 6 | -4.5* | /
O=S(=O)(c1ccc2ccccc2c1)N(CC(O)COCc1ccco1)c1ccccc1 (stereo not given) | 11 | 31* | -9 | -5.1* | 20
COc1ccccc1NS(=O)(=O)c1cccc(C(=O)N/N=C(\C)c2ccc(-n3ccnc3)cc2)c1 | -82 | 14 | 82* | 0.87 | 2
